# Source: publication PMC7862700, “An all-to-all approach to the identification of sequence-specific readers for epigenetic DNA modifications on cytosine”
# Key:
# Assay in all cases: DAPPL (digital affinity profiling via proximity ligation, sequencing); 10 mM Tris-HCl pH 7.5, 50 mM NaCl, 1 mM DTT, 4% glycerol, room temperature, 30 min; GST-TFs on glutathione beads, 16-mer random dsDNA library, 0.1% formaldehyde crosslink after washing; high values mean tight binding
# [1] = target: T1, FLI1 (Homo sapiens, UniProt Q01543 1-452); details: protein: recombinant; tags: N-terminal GST; dsDNA, one strand shown
# T1 sequence: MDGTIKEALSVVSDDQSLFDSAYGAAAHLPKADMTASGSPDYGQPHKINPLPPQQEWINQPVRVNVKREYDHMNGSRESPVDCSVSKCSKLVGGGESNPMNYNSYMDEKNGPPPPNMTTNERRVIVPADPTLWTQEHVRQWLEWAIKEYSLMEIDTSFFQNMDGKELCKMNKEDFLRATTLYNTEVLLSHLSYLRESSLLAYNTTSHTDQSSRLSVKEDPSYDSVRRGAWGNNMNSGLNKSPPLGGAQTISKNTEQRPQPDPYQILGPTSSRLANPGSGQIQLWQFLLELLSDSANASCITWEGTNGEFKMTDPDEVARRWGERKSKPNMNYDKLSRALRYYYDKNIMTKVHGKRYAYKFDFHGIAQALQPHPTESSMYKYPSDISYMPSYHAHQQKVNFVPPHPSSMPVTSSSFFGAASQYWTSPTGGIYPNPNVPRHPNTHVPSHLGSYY
# In short: (§1)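 Pools of DNA-barcoded human transcription factors, expressed in yeast as GST fusions on glutathione beads and combined with a tag-only sample, were incubated with 200 nmole of a 16-mer random double-stranded DNA library. Incubation took 30 min at room temperature in Tris/NaCl/DTT/glycerol buffer and was followed by washing, 0.1% formaldehyde crosslinking, proximity ligation (BsaI/T4 ligase, 1 h, 37 °C), PCR amplification and sequencing on an Illumina NextSeq500. Binding signal is the ratio of a hexamer's read frequency for a factor to its frequency for the tag-only sample.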
# [2] = target: T2, ELK1 (Homo sapiens, UniProt P19419 1-428); details: protein: recombinant; tags: N-terminal GST; dsDNA, one strand shown
# T2 sequence: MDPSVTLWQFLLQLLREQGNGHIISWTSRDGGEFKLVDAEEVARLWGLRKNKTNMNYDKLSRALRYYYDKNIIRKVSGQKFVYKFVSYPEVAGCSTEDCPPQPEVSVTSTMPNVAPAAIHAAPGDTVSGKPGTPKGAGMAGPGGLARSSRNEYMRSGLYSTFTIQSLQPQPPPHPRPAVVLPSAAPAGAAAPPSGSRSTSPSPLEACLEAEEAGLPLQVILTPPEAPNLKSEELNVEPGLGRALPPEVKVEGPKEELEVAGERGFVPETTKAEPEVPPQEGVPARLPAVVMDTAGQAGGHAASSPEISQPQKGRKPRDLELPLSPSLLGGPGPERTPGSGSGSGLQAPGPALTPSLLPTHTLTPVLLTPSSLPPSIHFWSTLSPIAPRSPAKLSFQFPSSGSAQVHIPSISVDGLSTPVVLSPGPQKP
# In short: as §1
# [3] = target: T3, GABPA (Homo sapiens, UniProt Q06546 1-454); details: protein: recombinant; tags: N-terminal GST; dsDNA, one strand shown
# T3 sequence: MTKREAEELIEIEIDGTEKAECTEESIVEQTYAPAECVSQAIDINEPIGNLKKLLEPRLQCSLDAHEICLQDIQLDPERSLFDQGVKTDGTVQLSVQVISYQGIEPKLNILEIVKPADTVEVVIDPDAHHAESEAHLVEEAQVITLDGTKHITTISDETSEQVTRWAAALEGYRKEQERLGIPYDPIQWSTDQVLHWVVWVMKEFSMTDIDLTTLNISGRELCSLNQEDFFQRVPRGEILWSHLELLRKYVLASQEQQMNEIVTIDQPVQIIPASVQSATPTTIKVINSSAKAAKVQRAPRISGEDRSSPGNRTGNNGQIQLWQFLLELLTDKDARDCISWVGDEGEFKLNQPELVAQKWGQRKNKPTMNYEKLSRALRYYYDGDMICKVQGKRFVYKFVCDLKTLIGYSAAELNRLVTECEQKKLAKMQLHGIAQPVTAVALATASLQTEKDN
# In short: as §1
# [4] = target: T4, ERG (Homo sapiens, UniProt P11308 1-479); details: protein: recombinant; tags: N-terminal GST; dsDNA, one strand shown
# T4 sequence: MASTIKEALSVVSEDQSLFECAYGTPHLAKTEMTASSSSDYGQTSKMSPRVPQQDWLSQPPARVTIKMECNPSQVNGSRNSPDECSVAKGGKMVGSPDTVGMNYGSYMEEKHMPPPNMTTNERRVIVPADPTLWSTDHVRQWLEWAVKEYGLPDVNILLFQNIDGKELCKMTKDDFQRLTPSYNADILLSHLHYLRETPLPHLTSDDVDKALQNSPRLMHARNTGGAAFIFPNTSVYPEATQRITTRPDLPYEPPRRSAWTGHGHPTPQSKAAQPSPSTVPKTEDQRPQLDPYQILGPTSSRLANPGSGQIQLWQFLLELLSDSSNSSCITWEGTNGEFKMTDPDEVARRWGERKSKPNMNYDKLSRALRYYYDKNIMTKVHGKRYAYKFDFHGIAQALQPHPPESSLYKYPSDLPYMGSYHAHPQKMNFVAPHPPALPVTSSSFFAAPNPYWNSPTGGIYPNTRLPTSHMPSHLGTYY
# In short: as §1
# [5] = target: ELF1 (Homo sapiens, UniProt P32519 1-619); details: protein: recombinant; tags: N-terminal GST; dsDNA, one strand shown
# Chain of ELF1 (P32519 whole entry): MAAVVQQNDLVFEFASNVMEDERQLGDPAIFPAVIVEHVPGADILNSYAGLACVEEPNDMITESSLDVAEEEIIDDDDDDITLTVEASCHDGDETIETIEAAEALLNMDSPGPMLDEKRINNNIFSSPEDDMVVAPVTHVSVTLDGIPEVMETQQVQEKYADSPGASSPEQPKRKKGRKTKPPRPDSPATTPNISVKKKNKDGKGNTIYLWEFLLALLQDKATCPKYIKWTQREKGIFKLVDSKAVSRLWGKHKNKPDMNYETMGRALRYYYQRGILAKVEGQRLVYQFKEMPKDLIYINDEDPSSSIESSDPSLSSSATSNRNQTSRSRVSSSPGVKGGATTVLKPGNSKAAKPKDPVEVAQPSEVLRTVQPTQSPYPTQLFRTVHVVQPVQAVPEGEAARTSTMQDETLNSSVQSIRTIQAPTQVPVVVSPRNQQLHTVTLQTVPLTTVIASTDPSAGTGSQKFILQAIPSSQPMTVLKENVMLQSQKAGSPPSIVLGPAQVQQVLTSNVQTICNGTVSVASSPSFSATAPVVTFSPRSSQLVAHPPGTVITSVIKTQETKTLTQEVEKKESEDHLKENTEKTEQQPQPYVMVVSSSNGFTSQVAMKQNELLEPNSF
# In short: as §1
# [6] = target: T5, EHF (Homo sapiens, UniProt Q9NZC4 1-300); details: protein: recombinant; tags: N-terminal GST; dsDNA, one strand shown
# T5 sequence: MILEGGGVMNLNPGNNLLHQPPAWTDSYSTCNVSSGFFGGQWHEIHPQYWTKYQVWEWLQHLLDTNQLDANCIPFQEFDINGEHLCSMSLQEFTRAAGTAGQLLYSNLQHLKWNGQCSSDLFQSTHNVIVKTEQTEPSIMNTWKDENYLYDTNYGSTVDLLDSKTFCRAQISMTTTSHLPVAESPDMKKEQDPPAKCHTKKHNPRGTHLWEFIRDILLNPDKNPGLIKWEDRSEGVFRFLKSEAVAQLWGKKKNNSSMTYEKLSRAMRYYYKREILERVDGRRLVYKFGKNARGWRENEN
# In short: as §1
# [7] = target: SPI1 (Homo sapiens, UniProt P17947 1-270); details: protein: recombinant; tags: N-terminal GST; dsDNA, one strand shown
# In short: as §1
# [8] = target: SPIB (Homo sapiens, UniProt Q01892 1-262); details: protein: recombinant; tags: N-terminal GST; dsDNA, one strand shown
# Chain of SPIB (Q01892 whole entry): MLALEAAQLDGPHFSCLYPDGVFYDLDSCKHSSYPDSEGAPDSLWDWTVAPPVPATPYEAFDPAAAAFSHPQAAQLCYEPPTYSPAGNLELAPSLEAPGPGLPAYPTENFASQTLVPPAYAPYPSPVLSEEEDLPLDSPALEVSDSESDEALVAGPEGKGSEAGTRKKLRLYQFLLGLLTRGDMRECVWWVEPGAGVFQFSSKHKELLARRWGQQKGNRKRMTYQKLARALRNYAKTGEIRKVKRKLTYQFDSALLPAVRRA
# In short: as §1
# [9] = target: T6, ELK3 (Homo sapiens, UniProt P41970 1-407); details: protein: recombinant; tags: N-terminal GST; dsDNA, one strand shown
# T6 sequence: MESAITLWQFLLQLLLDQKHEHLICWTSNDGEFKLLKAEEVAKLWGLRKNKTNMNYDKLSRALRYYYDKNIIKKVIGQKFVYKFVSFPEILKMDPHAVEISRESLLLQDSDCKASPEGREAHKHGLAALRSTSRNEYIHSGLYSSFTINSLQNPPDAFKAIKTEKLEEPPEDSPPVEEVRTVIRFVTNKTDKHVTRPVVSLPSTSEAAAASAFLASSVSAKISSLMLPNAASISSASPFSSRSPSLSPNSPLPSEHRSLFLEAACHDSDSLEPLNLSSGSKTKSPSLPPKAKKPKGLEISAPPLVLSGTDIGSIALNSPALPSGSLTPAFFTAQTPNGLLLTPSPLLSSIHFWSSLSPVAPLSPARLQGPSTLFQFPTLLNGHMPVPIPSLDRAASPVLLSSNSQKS
# In short: as §1
# [10] = target: T7, FEV (Homo sapiens, UniProt Q99581 1-238); details: protein: recombinant; tags: N-terminal GST; dsDNA, one strand shown
# T7 sequence: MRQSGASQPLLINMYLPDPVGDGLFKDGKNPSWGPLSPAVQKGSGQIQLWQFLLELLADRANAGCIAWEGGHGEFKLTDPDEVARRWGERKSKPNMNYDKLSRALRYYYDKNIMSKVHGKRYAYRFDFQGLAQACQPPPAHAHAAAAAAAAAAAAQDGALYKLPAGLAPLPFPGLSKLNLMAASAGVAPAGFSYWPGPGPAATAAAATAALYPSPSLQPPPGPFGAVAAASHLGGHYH
# In short: as §1
# [11] = target: ETV5 (Homo sapiens, UniProt P41161 1-510); details: protein: recombinant; tags: N-terminal GST; dsDNA, one strand shown
# Chain of ETV5 (P41161 whole entry): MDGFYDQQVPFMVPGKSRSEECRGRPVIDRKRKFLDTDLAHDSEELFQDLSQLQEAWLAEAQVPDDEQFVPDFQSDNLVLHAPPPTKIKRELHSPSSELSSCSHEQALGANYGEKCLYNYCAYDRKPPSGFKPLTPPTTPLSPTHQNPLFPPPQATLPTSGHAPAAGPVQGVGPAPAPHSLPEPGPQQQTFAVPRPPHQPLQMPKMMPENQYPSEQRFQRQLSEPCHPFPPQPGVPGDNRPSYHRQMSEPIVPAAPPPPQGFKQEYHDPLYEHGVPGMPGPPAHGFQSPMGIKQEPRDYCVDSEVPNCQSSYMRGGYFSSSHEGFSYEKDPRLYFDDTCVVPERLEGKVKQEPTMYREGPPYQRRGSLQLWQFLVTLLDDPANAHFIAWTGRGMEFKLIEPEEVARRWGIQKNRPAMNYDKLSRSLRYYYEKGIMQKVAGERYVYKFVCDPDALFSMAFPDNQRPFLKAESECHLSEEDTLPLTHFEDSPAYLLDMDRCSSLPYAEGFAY
# In short: as §1
# [12] = target: HSF1 (Homo sapiens, UniProt Q00613 1-529); details: protein: recombinant; tags: N-terminal GST; chain copies: 3; dsDNA, one strand shown
# Chain of HSF1 (Q00613 whole entry): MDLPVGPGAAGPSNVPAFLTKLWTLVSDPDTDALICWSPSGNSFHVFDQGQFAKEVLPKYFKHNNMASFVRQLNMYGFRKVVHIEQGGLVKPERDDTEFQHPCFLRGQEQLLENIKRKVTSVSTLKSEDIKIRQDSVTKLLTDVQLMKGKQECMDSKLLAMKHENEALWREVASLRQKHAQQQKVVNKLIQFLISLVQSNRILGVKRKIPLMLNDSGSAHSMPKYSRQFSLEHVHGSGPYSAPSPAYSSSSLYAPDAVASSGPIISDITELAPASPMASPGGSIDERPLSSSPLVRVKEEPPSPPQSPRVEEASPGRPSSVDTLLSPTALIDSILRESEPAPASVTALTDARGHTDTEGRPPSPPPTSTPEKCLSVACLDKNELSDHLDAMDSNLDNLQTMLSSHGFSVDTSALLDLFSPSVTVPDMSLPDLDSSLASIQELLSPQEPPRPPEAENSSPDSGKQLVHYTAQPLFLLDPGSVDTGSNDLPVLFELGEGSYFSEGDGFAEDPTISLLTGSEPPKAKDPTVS
# In short: as §1
# [13] = target: T8, SPIC (Homo sapiens, UniProt Q8N5J4 1-248); details: protein: recombinant; tags: N-terminal GST; dsDNA, one strand shown
# T8 sequence: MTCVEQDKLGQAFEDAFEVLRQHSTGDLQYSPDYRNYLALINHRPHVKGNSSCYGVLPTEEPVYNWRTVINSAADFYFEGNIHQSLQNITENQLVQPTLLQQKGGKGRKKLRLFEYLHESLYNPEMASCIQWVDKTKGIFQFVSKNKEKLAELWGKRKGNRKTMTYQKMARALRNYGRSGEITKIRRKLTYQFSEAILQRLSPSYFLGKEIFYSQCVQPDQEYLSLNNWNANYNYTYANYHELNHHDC
# In short: as §1
# [14] = target: ELF4 (Homo sapiens, UniProt Q99607 1-663); details: protein: recombinant; tags: N-terminal GST; dsDNA, one strand shown
# Chain of ELF4 (Q99607 whole entry): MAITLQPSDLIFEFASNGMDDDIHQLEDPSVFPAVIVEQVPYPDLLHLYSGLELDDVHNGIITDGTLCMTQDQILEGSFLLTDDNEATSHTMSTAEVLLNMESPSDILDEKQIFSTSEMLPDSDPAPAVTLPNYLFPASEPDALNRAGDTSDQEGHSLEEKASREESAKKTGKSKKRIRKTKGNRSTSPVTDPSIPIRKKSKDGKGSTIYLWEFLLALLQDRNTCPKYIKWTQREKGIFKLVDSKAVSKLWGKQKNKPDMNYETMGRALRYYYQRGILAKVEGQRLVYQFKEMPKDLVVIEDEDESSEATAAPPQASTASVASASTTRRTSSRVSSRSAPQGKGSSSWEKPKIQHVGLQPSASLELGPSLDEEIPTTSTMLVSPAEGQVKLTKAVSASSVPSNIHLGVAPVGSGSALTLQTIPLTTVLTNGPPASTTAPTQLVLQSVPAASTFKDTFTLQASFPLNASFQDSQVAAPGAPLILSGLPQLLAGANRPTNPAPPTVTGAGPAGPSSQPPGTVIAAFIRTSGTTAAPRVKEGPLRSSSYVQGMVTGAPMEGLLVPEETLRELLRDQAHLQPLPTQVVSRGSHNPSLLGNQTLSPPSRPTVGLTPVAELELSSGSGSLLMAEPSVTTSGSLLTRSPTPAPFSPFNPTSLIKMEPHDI
# In short: as §1
# [15] = target: T9, ELK4 (Homo sapiens, UniProt P28324-2 1-405); details: protein: recombinant; tags: N-terminal GST; dsDNA, one strand shown
# T9 sequence: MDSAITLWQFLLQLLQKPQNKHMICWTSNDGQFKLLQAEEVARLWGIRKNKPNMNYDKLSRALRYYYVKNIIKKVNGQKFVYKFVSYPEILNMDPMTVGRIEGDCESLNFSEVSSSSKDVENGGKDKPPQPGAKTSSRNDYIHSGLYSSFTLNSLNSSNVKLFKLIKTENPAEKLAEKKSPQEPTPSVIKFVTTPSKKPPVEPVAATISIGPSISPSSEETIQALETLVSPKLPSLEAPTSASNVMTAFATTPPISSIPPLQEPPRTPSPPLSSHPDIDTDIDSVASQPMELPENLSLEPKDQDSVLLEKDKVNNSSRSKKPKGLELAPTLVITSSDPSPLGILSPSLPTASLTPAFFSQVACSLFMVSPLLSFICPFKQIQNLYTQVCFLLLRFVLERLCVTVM
# In short: as §1
# [16] = target: T10, ETV2 (Homo sapiens, UniProt O00321 1-342); details: protein: recombinant; tags: N-terminal GST; dsDNA, one strand shown
# T10 sequence: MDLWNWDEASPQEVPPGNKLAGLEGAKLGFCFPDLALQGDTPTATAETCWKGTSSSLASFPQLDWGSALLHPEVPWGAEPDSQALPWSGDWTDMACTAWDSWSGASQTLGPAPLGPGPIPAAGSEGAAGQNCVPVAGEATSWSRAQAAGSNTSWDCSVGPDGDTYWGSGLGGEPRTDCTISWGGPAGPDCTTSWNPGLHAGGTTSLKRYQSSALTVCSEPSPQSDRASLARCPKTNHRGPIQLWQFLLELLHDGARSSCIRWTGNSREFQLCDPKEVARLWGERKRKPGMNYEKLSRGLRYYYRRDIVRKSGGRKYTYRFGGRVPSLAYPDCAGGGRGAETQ
# In short: as §1
# [17] = target: T11, ELF3 (Homo sapiens, UniProt P78545 1-371); details: protein: recombinant; tags: N-terminal GST; dsDNA, one strand shown
# T11 sequence: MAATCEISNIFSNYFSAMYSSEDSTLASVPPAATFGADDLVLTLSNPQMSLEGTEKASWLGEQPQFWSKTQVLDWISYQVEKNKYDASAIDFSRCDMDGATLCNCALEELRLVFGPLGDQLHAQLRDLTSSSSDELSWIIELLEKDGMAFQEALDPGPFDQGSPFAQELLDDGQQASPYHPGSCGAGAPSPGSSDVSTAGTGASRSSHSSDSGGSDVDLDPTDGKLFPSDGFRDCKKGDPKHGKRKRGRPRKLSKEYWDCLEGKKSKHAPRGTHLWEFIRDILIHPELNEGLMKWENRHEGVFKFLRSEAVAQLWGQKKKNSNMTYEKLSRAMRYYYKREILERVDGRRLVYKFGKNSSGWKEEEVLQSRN
# In short: as §1
# [18] = target: CRX (Homo sapiens, UniProt O43186 1-299); details: protein: recombinant; tags: N-terminal GST; dsDNA, one strand shown
# Chain of CRX (O43186 whole entry): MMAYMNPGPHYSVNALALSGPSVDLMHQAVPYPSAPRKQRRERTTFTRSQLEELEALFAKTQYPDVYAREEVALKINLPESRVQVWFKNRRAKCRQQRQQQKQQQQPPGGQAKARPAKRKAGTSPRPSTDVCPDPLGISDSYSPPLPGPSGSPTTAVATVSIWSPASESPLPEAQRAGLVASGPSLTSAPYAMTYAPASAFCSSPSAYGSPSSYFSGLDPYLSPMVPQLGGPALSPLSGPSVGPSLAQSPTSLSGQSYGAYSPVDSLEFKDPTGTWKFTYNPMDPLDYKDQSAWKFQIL
# In short: as §1
# [19] = target: ETV1 (Homo sapiens, UniProt P50549 1-477); details: protein: recombinant; tags: N-terminal GST; dsDNA, one strand shown
# Chain of ETV1 (P50549 whole entry): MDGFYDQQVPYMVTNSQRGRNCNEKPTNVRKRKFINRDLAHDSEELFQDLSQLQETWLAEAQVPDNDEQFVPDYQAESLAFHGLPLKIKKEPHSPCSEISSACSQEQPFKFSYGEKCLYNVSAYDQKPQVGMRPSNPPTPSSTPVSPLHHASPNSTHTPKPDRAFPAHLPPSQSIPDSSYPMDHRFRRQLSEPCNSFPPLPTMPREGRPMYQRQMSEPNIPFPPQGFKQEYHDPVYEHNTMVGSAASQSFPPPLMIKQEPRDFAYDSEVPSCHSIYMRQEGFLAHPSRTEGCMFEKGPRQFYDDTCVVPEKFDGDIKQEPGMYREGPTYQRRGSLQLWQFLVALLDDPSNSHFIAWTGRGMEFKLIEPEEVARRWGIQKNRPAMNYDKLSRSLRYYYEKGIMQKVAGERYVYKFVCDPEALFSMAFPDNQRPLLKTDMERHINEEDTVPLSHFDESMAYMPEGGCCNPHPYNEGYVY
# In short: as §1
sequence,measurement,setting,value
TTGAAA,binding signal,[1],"1.22 fold enrichment (6-mer frequency, TF over GST control)"
same,binding signal,[2],"1.25 fold enrichment (6-mer frequency, TF over GST control)"
same,binding signal,[3],"1.11 fold enrichment (6-mer frequency, TF over GST control)"
same,binding signal,[4],"1.09 fold enrichment (6-mer frequency, TF over GST control)"
same,binding signal,[5],"1.23 fold enrichment (6-mer frequency, TF over GST control)"
same,binding signal,[6],"1.23 fold enrichment (6-mer frequency, TF over GST control)"
same,binding signal,[7],"1.18 fold enrichment (6-mer frequency, TF over GST control)"
same,binding signal,[8],"1.1 fold enrichment (6-mer frequency, TF over GST control)"
same,binding signal,[9],"1.09 fold enrichment (6-mer frequency, TF over GST control)"
same,binding signal,[10],"1.13 fold enrichment (6-mer frequency, TF over GST control)"
same,binding signal,[11],"1.18 fold enrichment (6-mer frequency, TF over GST control)"
same,binding signal,[12],"1.24 fold enrichment (6-mer frequency, TF over GST control)"
same,binding signal,[13],"1.15 fold enrichment (6-mer frequency, TF over GST control)"
same,binding signal,[14],"1.21 fold enrichment (6-mer frequency, TF over GST control)"
same,binding signal,[15],"1.18 fold enrichment (6-mer frequency, TF over GST control)"
same,binding signal,[16],"1.28 fold enrichment (6-mer frequency, TF over GST control)"
same,binding signal,[17],"1.13 fold enrichment (6-mer frequency, TF over GST control)"
same,binding signal,[18],"1.24 fold enrichment (6-mer frequency, TF over GST control)"
same,binding signal,[19],"1.16 fold enrichment (6-mer frequency, TF over GST control)"
